In PubChem BioAssay (NCI):
The panel holds about 79,000 compounds, 15% with a hit somewhere; the sample as a whole holds those more often. No stated cut-off is given here; in the data, active means growth inhibition above about 70%; inactive means the rest.

Columns and labels:
[1] = NCI Yeast Anticancer Drug Screen. Data for the rad50 strain (AID 155);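 further: 0% = growth of vehicle-only cultures of the same strain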; settings: S. cerevisiae rad50 strain growth inhibition; at 50.0 µM; stronger effect = higher value
Procedure, shortened: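 A DNA repair-deficient yeast mutant serves as the test organism; compound-induced growth inhibition is calculated against vehicle-treated cells.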

[2] = NCI Yeast Anticancer Drug Screen. Data for the mec2-1 strain (AID 157); settings: S. cerevisiae mec2-1 strain, at 50.0 µM, stronger effect = higher value
Procedure, shortened: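 Compounds were applied to mec2-1 yeast cells. Their growth was then compared with that of vehicle-treated cultures to give growth inhibition.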

[3] = NCI Yeast Anticancer Drug Screen. Data for the sgs1 mgt1 strain (AID 161);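 further: 0% = growth of cultures given vehicle only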; settings: S. cerevisiae sgs1 mgt1 strain, at 50.0 µM, stronger effect = higher value
Procedure, shortened: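 Percent growth inhibition was derived by comparing compound-exposed mutant yeast with vehicle-exposed cultures. The strain carries alterations in DNA damage repair.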

[4] = NCI Yeast Anticancer Drug Screen. Data for the cln2 rad14 strain (AID 165);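 further: 0% = growth equal to vehicle treated cultures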; settings: S. cerevisiae cln2 rad14 strain, at 50.0 µM, stronger effect = higher value
Procedure, shortened: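 Strain: cln2 rad14 yeast, altered in cell cycle control and DNA damage repair. Read-out: growth inhibition vs vehicle.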

[5] = NCI Yeast Anticancer Drug Screen. Data for the bub3 strain (AID 167); settings: S. cerevisiae bub3 mutant strain, at 50.0 µM, stronger effect = higher value
Procedure, shortened: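 Inhibition values come from growth of compound-treated mutant yeast normalised to vehicle-treated controls.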

[6] = NCI Yeast Anticancer Drug Screen. Data for the mlh1 rad18 strain (AID 175); settings: S. cerevisiae mlh1 rad18 strain growth inhibition; at 50.0 µM; stronger effect = higher value
Procedure, shortened: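 A repair-deficient yeast strain is exposed to test compound, and growth is scored relative to vehicle-treated controls.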

Measured: growth inhibition

Cc1cc2[nH]c3c(C#N)c(O)c(C(C)C)c(=O)n3c2cc1C
inactive: [1] -1.05% | [2] 7.8% | [3] 11.6% | [4] 1.35% | [5] 10.8% | [6] 11.2%

COC(=O)CCCC1(CCCC(=O)OC)CCCCCCCCC(CCCC(=O)OC)(CCCC(=O)OC)C(=O)C1=O
inactive: [1] 21.8% | [2] 36.9% | [3] 37.2% | [4] 45.5% | [5] 35.8% | [6] 47.6%

NCc1ccc2ccc3ccccc3c2c1
inactive: [1] 11.1% | [2] -0.95% | [3] -1.35% | [4] 11.2% | [5] -4.45% | [6] 19.7%

O=c1[nH]cc(CNc2ccccc2)c(=O)[nH]1
inactive: [1] -5.5% | [2] 4.75% | [3] -9.45% | [4] -27.8% | [5] -18.2% | [6] 8.5%

[O-]/[N+](=C\c1cccc(O)c1)c1ccccc1
inactive: [1] -1.75% | [2] 16.4% | [3] 11.8% | [4] -21.2% | [5] -5.5% | [6] 15%

CCC(O)CN(C)C (stereo unspecified)
inactive: [1] 8% | [2] -4.6% | [3] 6.65% | [4] -13.4% | [5] 0.85% | [6] 3.45%

Cc1ccc(C(CCCl)OC(C)C)cc1 (stereo unspecified)
inactive: [1] 7% | [2] 7.35% | [3] 22% | [4] 25.2% | [5] 22.6% | [6] 17.8%

N=C1C=CC2C(=Nc3ccccc3[N+]2=O)N1Cc1ccncc1 (stereo unspecified)
inactive: [1] -2.9% | [2] 1.3% | [3] -6% | [4] 1.45% | [5] 7.55% | [6] 22.8%

CCCCCCCCCCCCCCCCCCNC(=O)N1CCCCC1C (stereo unspecified)
inactive: [1] 10.2% | [2] -3.9% | [3] -14.7% | [4] -24.1% | [5] -3.9% | [6] 14.3%

CN(C)CCCNc1ccnc2cc([N+](=O)[O-])ccc12
inactive: [1] 10.2% | [2] 3.3% | [3] 4.4% | [4] -4.1% | [5] -1.3% | [6] -17.1%

CCCC(CCC)C(=O)[O-].CCCC(CCC)C(=O)[O-].CCCC(CCC)C(=O)[O-].CCCC(CCC)C(=O)[O-].[Cu+2].[Cu+2]
inactive: [1] 1.4% | [2] 13.4% | [3] -2.8% | [4] 19.9% | [5] 20% | [6] 14.2%

O=C1OC(c2ccccc2)=CC1Cc1ccccc1 (stereo unspecified)
inactive: [1] 34.9% | [2] -2.35% | [3] 1.85% | [4] 3.4% | [5] -3% | [6] -8%

CCOC(=O)c1nc2ccccc2c(=O)n1NC(=S)Nc1ccc(Cl)cc1
inactive: [1] -40.4% | [2] 5.95% | [3] -1.2% | [4] 8.8% | [5] -4.15% | [6] -15%

COC(=O)C(=O)C(C(=O)C(=O)Nc1cc([N+](=O)[O-])ccc1[N+](=O)[O-])c1nc2ccc(C(=O)c3ccccc3)cc2[nH]c1=O (stereo unspecified)
inactive: [1] 29.7% | [2] 15.8% | [3] 4.1% | [4] -16.1% | [5] 40.6% | [6] 18.9%

Cc1c2c(cc3c(=O)ccn(CCN(C)C)c13)c(=O)ccn2CCN(C)C
inactive: [1] -71.1% | [2] -22.8% | [3] -11.8% | [4] 14.3% | [5] -20.4% | [6] -16.4%

C=CCOC(=O)Cc1ccccc1C(=O)OCC=C
inactive: [1] -7.55% | [2] -1.2% | [3] -6.6% | [4] -42.2% | [5] 21.4% | [6] -6.25%

C(CCc1nnc2c(n1)CCCC2)Cc1nnc2c(n1)CCCC2
inactive: [1] -7.6% | [2] -17.9% | [3] -1.05% | [4] -12.1% | [5] 10.1% | [6] -2.4%

O=C(Nc1nc2ncn(CCNCc3ccccc3)c2c(=O)[nH]1)c1ccccc1
inactive: [1] -7.75% | [2] -22.8% | [3] 6.25% | [4] 10.6% | [5] 15.4% | [6] 24.6%

Nc1ccc2ccc(S(=O)(=O)O)cc2c1
inactive: [1] -17.7% | [2] -19.9% | [3] -31.4% | [4] -23.3% | [5] -8.8% | [6] -17.9%

CC(C)CC(=O)OC1CCCCC1C1CCCCC1 (stereo unspecified)
inactive: [1] -2.1% | [2] -6.35% | [3] 12.3% | [4] 7.25% | [5] 13.4% | [6] -4%

NCCn1[nH]c(=O)c2ncccc2c1=O
inactive: [1] -59% | [2] -27.6% | [3] -4.45% | [4] -49.1% | [5] -6.6% | [6] -14.9%

Cn1c(=O)c2[nH]c(CC3=CCCCC3)nc2n(C)c1=O
inactive: [1] -13.6% | [2] 13.1% | [3] 6.05% | [4] -8.35% | [5] 4.4% | [6] 21.6%

CC(C)=Cc1cc(C(=O)Nc2ccc(Cl)c(Cl)c2)nc(N)n1
inactive: [1] -25.2% | [2] -45.4% | [3] -10.6% | [4] -0.5% | [5] -41.8% | [6] -32.1%

FC(F)(F)C1(C(F)(F)F)C2CCC3(CC(F)(F)C(F)(F)S3)C1C2 (stereo unspecified)
inactive: [1] -1.05% | [2] -27.9% | [3] -4.25% | [4] 22.9% | [5] 7.65% | [6] 30.6%

Cc1[nH]c(=O)[nH]c(=O)c1N
inactive: [1] 4.8% | [2] -10.4% | [3] -28.9% | [4] -19.4% | [5] -2.9% | [6] 2%

Cc1c([N+](=O)[O-])cc2c(c1[N+](=O)[O-])C(=O)c1ccccc1-2
inactive: [1] -2.1% | [2] 4.35% | [3] 8.5% | [4] -14.9% | [5] -6.05% | [6] 7.9%

Cn1c(=O)n2c(-c3ccccc3)c(-c3ccccc3)n2c1=O
inactive: [1] 6.85% | [2] -19.6% | [3] -23.8% | [4] 0.5% | [5] -25.9% | [6] -28.9%

COc1cc(C=O)c([N+](=O)[O-])cc1OC
inactive: [1] 14.2% | [2] -20.7% | [3] 18.2% | [4] 20.9% | [5] -8.5% | [6] -8.85%

C[N+](C)(C)/N=C1\CC2CCC1C2 (stereo unspecified)
inactive: [1] 18.3% | [2] -4.5% | [3] -5.55% | [4] 4.75% | [5] 1.9% | [6] 23.1%

Cc1[nH]c(=O)[nH]c(=O)c1-n1nnc2ccccc2c1=O
inactive: [1] 21.9% | [2] 12.8% | [3] 20.7% | [4] -7.05% | [5] 8.3% | [6] 6.8%

O=C1C[C@@H]2CCCC[C@@H]2C12SCCS2
inactive: [1] -10.9% | [2] -18.6% | [3] -6.95% | [4] 13.8% | [5] -9.45% | [6] -5.25%

COc1cc2ccnc(CCCc3nccc4cc(OC)c(OC)cc34)c2cc1OC
inactive: [1] -30.1% | [2] -4.05% | [3] -27.4% | [4] -1.9% | [5] -1.75% | [6] -9.3%

O=c1n(-c2ccccc2)c(=O)n2n1C1C3C4C5C1C5C2C43 (stereo unspecified)
inactive: [1] -8.4% | [2] 8.95% | [3] 12.3% | [4] 5.85% | [5] 5% | [6] 12.8%

C[N+](C)(C)CC(=O)N/N=C(/C=C/c1ccccc1)CC1OC(=O)c2ccccc21 (stereo unspecified)
inactive: [1] -9.65% | [2] -11.4% | [3] -3.5% | [4] 16.2% | [5] -7.5% | [6] 3.9%

C/C(Cc1ccccc1)=N\NC(N)=S
inactive: [1] 13.3% | [2] 1.15% | [3] 27.6% | [4] -12.7% | [5] 8.5% | [6] 29.5%

CC(C)(C)OC(=O)C1/C(=C/CO)CN1C(=O)OC(C)(C)C (stereo unspecified)
inactive: [1] -17.9% | [2] -36.2% | [3] -12.2% | [4] 7.4% | [5] -12.1% | [6] -28.9%

[N-]=[N+]=NC1=NNC2(C(=O)N1)c1ccccc1-c1ccccc12
inactive: [1] -6.35% | [2] -17.5% | [3] -22.9% | [4] -5.75% | [5] -30.1% | [6] -18.6%

O=C(NCCN1CCCCC1)C(O)(C1CCCCC1)C1CCCCC1
inactive: [1] -6.85% | [2] 7.65% | [3] 12.2% | [4] 19.2% | [5] 9.75% | [6] 3.9%

CC1SC2=NC3=C(c4ccccc4C3=O)C(c3ccccc3Cl)N2C1=O (stereo unspecified)
inactive: [1] 15.8% | [2] 8.75% | [3] 8.55% | [4] 4.95% | [5] 17.9% | [6] 23.3%

CCOC(=O)C(CS(=O)(=O)N(CC)CC)NC(=O)c1ccccc1 (stereo unspecified)
inactive: [1] -1.4% | [2] -10.6% | [3] 2.9% | [4] -10.8% | [5] 5.15% | [6] -18.6%

Cc1cccc(C)c1Nc1n[nH]c(=S)s1
inactive: [1] 18.3% | [2] 33.8% | [3] 45.5% | [4] 0.8% | [5] 44.5% | [6] 13.9%
